Assay results reported in PubChem BioAssay.
Measured potencies and affinities stand elsewhere. Inconclusive results are not listed. The source made the active and inactive calls.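 The calls were made as follows, unless noted: active = a fitted half-maximal concentration no higher than twice the top valid tested dose, with signal falling as cells die; inconclusive = flat curve between -70% and -30%, or poor fit; inactive = the rest, including signal rising instead of falling.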

What was measured:
[1] = Cryptococcus neoformans growth inhibition, dose response, Alamar Blue, cherry-picks (AID 686998;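 active = falling signal with fitted half-maximal potency no higher than twice the top valid tested dose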); details: 24 h; series mostly up to 35 µM
[2] = HepG2 cell cytotoxicity, dose response, cytotoxicity control, cherry-picks, set 2 (AID 687002;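 active = a dose-response fit showing signal loss, with half-maximal concentration no higher than twice the top tested dose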); details: HepG2 viability, ATP luminescence (CellTiter-Glo), 48 h; series mostly up to 26 µM
[3] = HeLa cell cytotoxicity, dose response, cytotoxicity control, ATP luminescence, cherry-pick samples (AID 687004); details: HeLa viability, ATP luminescence (CellTiter-Glo), 48 h; series mostly up to 26 µM

Measured: outcome

CC(C)NC(=O)N[C@H]1CC[C@@H](CCNC(=O)C2CC2)O[C@H]1CO
inactive: all assays above

C[C@H](O)C#Cc1ccc2c(c1)O[C@H](CN(C)Cc1ccncc1)[C@H](C)CN([C@H](C)CO)S2(=O)=O
inactive: all assays above

O=C(Nc1ccccc1N1CCOCC1)c1cccc([N+](=O)[O-])c1
inactive: all assays above

C[C@@H]1CCCCO[C@@H](CN(C)C(=O)Nc2ccc3c(c2)OCO3)[C@@H](C)CN([C@H](C)CO)C(=O)c2cc(NC(=O)Nc3cccc4ccccc34)ccc2O1
inactive: all assays above

C[C@@H]1CCCCO[C@@H](CN(C)C(=O)CCCN(C)C)[C@@H](C)CN([C@H](C)CO)C(=O)c2cc(NC(=O)Cc3ccccc3)ccc2O1
inactive: all assays above

CCCC(=O)Nc1ccc2c(c1)C(=O)N(C)C[C@H](OC)[C@@H](C)CN(C(=O)c1cccnc1)[C@@H](C)CO2
inactive: all assays above

C[C@@H]1CCCCO[C@H](CN(C)S(=O)(=O)c2cccs2)[C@@H](C)CN([C@@H](C)CO)C(=O)c2cc(NC(=O)CCC(F)(F)F)ccc2O1
inactive: all assays above

CO[C@@H]1CN(C)C(=O)c2cc(NS(=O)(=O)c3cccc(C)c3)ccc2OC[C@@H](C)NC[C@H]1C
inactive: all assays above

CCCC(=O)Nc1ccc2c(c1)C(=O)N(C)C[C@H](OC)[C@@H](C)CN(C(=O)c1cccnc1)[C@H](C)CO2
inactive: all assays above

CC(C)CC#Cc1cnc2c(c1)C(=O)N([C@H](C)CO)C[C@H](C)[C@@H](CN(C)Cc1cccc(F)c1)O2
inactive: all assays above

O=C(NCCc1ccccc1)[C@@H]1[C@@H](CO)[C@@H]2Cn3c(cccc3=O)[C@H]1N2C(=O)C1CCC1
inactive: all assays above

CCN(Cc1ccccc1)C(=O)COc1ccccc1
inactive: all assays above

C[C@H](CO)N1C[C@H](C)[C@@H](CN(C)CC2CCOCC2)Oc2ncc(C#Cc3ccc(F)cc3)cc2C1=O
inactive: all assays above

CC(C)NC(=O)Nc1ccc2c(c1)C(=O)N([C@@H](C)CO)C[C@H](C)[C@@H](CN(C)S(=O)(=O)c1cccs1)OCCCC[C@H](C)O2
inactive: all assays above

COc1ccc(NC(=S)NCc2ccc(Cl)cc2)c(OC)c1
inactive: all assays above

CC(C)NC(=O)Nc1ccc2c(c1)C(=O)N([C@@H](C)CO)C[C@@H](C)[C@H](CN(C)C(=O)c1ccncc1)OCCCC[C@H](C)O2
inactive: all assays above

C[C@H](CO)N1C[C@H](C)[C@H](CN(C)C(=O)Nc2cccc3ccccc23)Oc2ccc(NC(=O)Cc3ccccc3)cc2CC1=O
inactive: all assays above

CC(C)C#Cc1ccc([C@@H]2[C@H](CO)N3CCCCN(C(=O)c4ccc5c(c4)OCO5)C[C@@H]23)cc1
inactive: all assays above

Cc1noc(C)c1S(=O)(=O)Nc1ccc2c(c1)C(=O)N([C@@H](C)CO)C[C@@H](C)[C@@H](CN(C)Cc1ccccc1)OCCCC[C@H](C)O2
inactive: all assays above

CCCNC(C)C(=O)Nc1ccccc1C (configuration not stated)
inactive: all assays above

Cc1ccc(NC(=O)N2CCCC2C(=O)Nc2c(C)cc(C)cc2C)cc1 (configuration not stated)
inactive: all assays above

CCC(=O)N(C)C[C@@H]1Oc2cc(C#CC(C)(C)O)ccc2S(=O)(=O)N([C@H](C)CO)C[C@H]1C
inactive: all assays above

C[C@H]1CN([C@@H](C)CO)C(=O)Cc2cc(N(C)C)ccc2O[C@@H]1CN(C)C(=O)Nc1ccc(C(F)(F)F)cc1
inactive: all assays above

COCC(=O)NC[C@H]1N[C@H](CO)[C@H]1c1ccc(C2=CCCC2)cc1
inactive: all assays above

CCCN1C[C@H](C)[C@@H](OC)CN(C)C(=O)c2cc(NC(=O)c3cccc(F)c3)ccc2OC[C@@H]1C
inactive: all assays above

O=C(Cc1ccccc1)N[C@H]1C=C[C@@H](CC(=O)N2CCOCC2)O[C@@H]1CO
inactive: all assays above

C[C@@H]1CN([C@H](C)CO)S(=O)(=O)c2ccc(C#C[C@@H](C)O)cc2O[C@@H]1CN(C)Cc1ccncc1
inactive: all assays above

COCCNC(=O)C[C@@H]1C[C@H]2c3cc(NC(=O)C4CCOCC4)ccc3O[C@H]2[C@H](CO)O1
inactive: all assays above

CO[C@H]1CN(C)C(=O)c2cc(NC(=O)C3CC3)ccc2OC[C@@H](C)N(Cc2cncnc2)C[C@H]1C
inactive: all assays above
